NPC1 promoter act: activators of NPC1 promoter. Huh7 NPC1 promoter luciferase reporter, 24 h. Potency, µM (highest dose often 9.22 µM), without a hit: top-dose activation, usual class: activators. 320,000 compounds, 2.4% hits. AID 485313; further: % of control where 0% means no effect; nearly all actives have a fitted effect of over 60% in size
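Luminescence from an NPC1 promoter-driven luciferase reporter in stably transfected Huh7 cells was measured after 24 h compound treatment at 37 °C, followed by 10 min ambient incubation with luciferase detection reagent.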
FLuc counter: inhibits or activates purified firefly luciferase, miR-21 counter-screen. purified FLuc, Km substrates, luminescence inhibition. Potency, µM (titrated, usually from 57.5 µM), for inactives: at the highest dose activity change, negative = inhibition, usual class: inhibitors. 360,000 compounds, 6.9% hits;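 further: plate controls were vehicle for no effect and reference inhibitor for full effect; nearly all actives have a fitted effect of over 55% in size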
Target sequence (P08659 whole entry, looked up): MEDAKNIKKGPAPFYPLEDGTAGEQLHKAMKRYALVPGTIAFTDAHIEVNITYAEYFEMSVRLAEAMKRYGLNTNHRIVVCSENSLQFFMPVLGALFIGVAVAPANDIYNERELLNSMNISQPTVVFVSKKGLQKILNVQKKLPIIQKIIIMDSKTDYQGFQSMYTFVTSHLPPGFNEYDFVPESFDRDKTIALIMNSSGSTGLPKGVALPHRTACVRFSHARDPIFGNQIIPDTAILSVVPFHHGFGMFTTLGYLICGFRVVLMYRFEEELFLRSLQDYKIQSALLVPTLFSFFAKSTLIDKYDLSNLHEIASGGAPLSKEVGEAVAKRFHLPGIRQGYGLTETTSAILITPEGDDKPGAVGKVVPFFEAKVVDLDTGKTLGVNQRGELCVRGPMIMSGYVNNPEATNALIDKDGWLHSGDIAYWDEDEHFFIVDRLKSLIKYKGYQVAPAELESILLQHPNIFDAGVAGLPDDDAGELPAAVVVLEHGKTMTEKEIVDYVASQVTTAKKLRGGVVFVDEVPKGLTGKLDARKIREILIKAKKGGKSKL
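Purified P. pyralis luciferase (10nM final) with 10uM D-luciferin and 10uM ATP (Km levels) in 50mM Tris acetate pH 7.5, 10mM Mg acetate, 0.01% Tween-20, 0.05% BSA; qHTS 6-point titration, ~60 µM downward; luminescence read.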
SMN2 splice up: SMN2 splice variant enhancement; HEK293 SMN2-luciferase splicing reporter, luminescence, 30-36 h; Potency, µM (titrated, usually from 46.1 µM), inactives show at the highest dose activity change, positive = activation, hits mostly activators; 210,000 compounds, 2.8% hits; AID 1458; further: % of control where 0% means no effect; nearly all actives have a fitted effect of over 55% in size
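HEK293 cells carry an SMN2 minigene-luciferase reporter in which exon 7 inclusion puts luciferase in frame. Cells were seeded at 2000 cells/well, attached for 10-12 hours, then exposed to compounds for 30-36 hours at 37C before ONE-Glo luminescence.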
Rab9 prom act: activates the Rab9 promoter | Huh7 Rab9 promoter-luciferase reporter, luminescence, 24 h | Potency, µM (top dose mostly 9.22 µM), inactives show top-dose activation, negative = inhibition, hits mostly activators | 320,000 compounds, 2.8% hits | AID 485297; further: % of control where 0% means no effect; nearly all actives have a fitted effect of over 60% in size
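Huh7 reporter line, Rab9 promoter upstream of luciferase. Compound exposure 24 h at 37 °C in reduced-serum medium with 10% FBS. Read-out: luminescence.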
ELG1 genotox: genotoxicity induction in ELG1-luciferase HEK293T cells. 330,000 compounds, 1.3% hits. AID 504466. Potency, µM (series often up to 46 µM), for the others: at the top dose activity change, positive = activation, hits mostly activators. HEK293T ELG1-luciferase reporter, luminescence, 16 h; further: % of control where 0% means no effect; nearly all actives have a fitted effect of over 60% in size
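Genotoxicity was scored as increased ELG1-luciferase reporter signal, measured by ONE-Glo luminescence (30 min, room temperature). Compound or vehicle exposure of the HEK293T reporter cells lasted 16 hr at 37°C.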
p53 reactivator: restores transcriptional activity of mutant p53; H1299 p53-A138V BP100-luciferase reporter, luminescence, 24 h; Potency, µM (top dose mostly 92.2 µM), for the others: at the top dose activity change, positive = activation, usual class: activators; 320,000 compounds, 0.063% hits; AID 504706; further: % of control where 0% means no effect; nearly all actives have a fitted effect of over 45% in size
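H1299 (p53-null), stable ts p53-A138V + BP100-Luc; 1000 cells/well, Opti-MEM/10% FBS; cpd 4 pt, 1:5; 24 h, 37 deg C, 5% CO2; detection reagent 10 min RT; luminescence.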
Active calls of the source: *; ? = inconclusive; · = not tested or not shown; [ ] = another dose, or the depositor's remark. This is a sample that favours compounds with a hit; in the whole collection about 7.4% have one here. The call rests on the fitted dose curve; in most records, active means well fitted curve in the direction sought with a large enough effect; inconclusive means small, poorly fitted or top-dose-only effect, or another doubt; inactive means no such curve, though single readings can be large; an effect the other way counts as inactive or inconclusive. Potency means the concentration at half of the fitted maximal effect.

SMILES	NPC1 promoter act	FLuc counter	SMN2 splice up	Rab9 prom act	ELG1 genotox	p53 reactivator
COc1cc(/C=C/c2nc3ccccc3c(=O)n2-c2ccccc2O)ccc1O	1%	17µM*	·	1%	11%	20%
O=C(Nc1ccc2c(c1)OCO2)c1cccn(Cc2cccc([N+](=O)[O-])c2)c1=O	·	5%	·	·	·	·
C/C=C/C/C=C/CCC(=O)[C@H]1O[C@H]1C(N)=O	·	·	-106%	·	·	·
CC(C)CC(=O)C[C@H](O)C(Cl)(Cl)Cl	·	·	-4%[9.22 µM]	·	·	·
O=C(NCc1ccccc1)c1cccn(Cc2ccccc2)c1=O	-1%	0%	·	-6%	-6%	-8%
CN(C)C(=O)Oc1ccc(OCc2nc3ccccc3[nH]2)cc1	?	1.5µM*	7.1µM*	0.45µM*	?	?
CNC(=O)Oc1ccc(-c2cn3cc(Cl)ccc3n2)cc1	0.89µM*	1.1µM*	5µM*	0.63µM*	?	?
CC(C)(C)C(=O)CP(=O)(O)O	·	·	4%[9.22 µM]	·	·	·
O=P(O)(O)c1ccccc1 (tested in a mixture with another compound)	·	·	-7%[9.22 µM]	·	·	·
O=C(O)CCn1cc(C=C2C(=O)NC(=S)NC2=O)c(-c2cccc(Cl)c2)n1	-4%	21µM*	·	2%	3%	0%
NC1(P(=O)(O)O)CCCCC1	·	·	-2%[9.22 µM]	·	·	·
CC(C)(C)c1ccc(C(=O)NC(=S)Nn2cnnc2)cc1	20%	19µM*	·	23%	1%	?
CCC(=O)Oc1ccc(C(=O)Nc2cccc(C(=O)c3ccccc3)c2)cc1	3%	17µM*	-25%	2%	-9%	6%
Nc1ccccc1-c1ccccc1	·	·	-7%	·	·	·
O=C(Nc1ccc(Cl)cc1)Nc1ccc(Cl)c(Cl)c1	?	?	·	28%	7%	28µM*
N#Cc1c(/N=C/c2ccc(O)cc2O)sc2c1C1CCN2CC1	-4%	6µM*	-14%[1.84 µM]	4%	8%	23%
Cn1cc(C=C2C(=O)NC(=O)NC2=O)c2ccccc21	0%	-9%	·	-3%	1%	-2%
O=C(Cn1cnc2ccccc2c1=O)NCC(=O)N1CCC2(CC1)OCCO2	0%	2%	21%	-2%	0%	2%
COC(=O)C(O)(c1ccc(NC(=O)c2ccccc2)cc1)C(F)(F)F (centres undefined)	?	19µM*	·	?	9%	9%
O=C1NC(=O)N(c2ccc(Br)cc2)C(=O)/C1=C/c1ccsc1	-8%	?	·	0%	0%	-2%
COc1ccc(C(=O)O[C@H]2CC[C@@]3(C)[C@H]4CC[C@H]5[C@]3(C[C@]3(O)[C@H]6CN7C[C@H](C)CC[C@H]7[C@](C)(O)[C@]6(O)[C@H](O)C[C@]53O)O[C@]24O)cc1OC	·	·	-2%[9.22 µM]	·	·	·
Cc1cc(C(=O)CS(=O)(=O)c2ccccc2)cc(C)c1OC(=O)N(C)C	3.2µM*	6.7µM*	10µM*	0.79µM*	3%	13%
COc1ccc(-n2nc(C(=O)NCC(=O)N3CCC4(CC3)OCCO4)c3ccccc3c2=O)c(OC)c1	?	1.1µM*	·	?	?	?
CC(C)c1nccn1Cc1ccc(Cl)cc1Cl	·	·	-34%[9.22 µM]	·	·	·
CCOc1ccc(NC(=O)c2cccn(Cc3cccc(Cl)c3)c2=O)cc1	·	17µM*	·	·	·	·
SMILES	NPC1 promoter act	FLuc counter	SMN2 splice up	Rab9 prom act	ELG1 genotox	p53 reactivator
O=C1NC(=S)NC(=O)C12C(c1ccc(F)cc1)NC(=S)NC2c1ccc(F)cc1 (centres undefined)	-3%	1%	1.6µM*	1%	0%	-2%
O=[As](O)(O)c1ccc2nc3cc([As](=O)(O)O)ccc3nc2c1	·	·	5%[9.22 µM]	·	·	·
N=C1/C(=C\c2ccc(OC(=O)c3ccccc3Cl)cc2)C(=O)N=C2SC(N3CCOCC3)=NN12	14%	24µM*	·	4%	9%	10%
CCCCSc1nc2c(cnn2-c2ccccc2)c(=O)n1N	2.8µM*	6.7µM*	10µM*	1.8µM*	?	6%
COC(=O)[C@H]1C(=O)[C@H](C(=O)OC)[C@@H]2CC[C@H]1N2C	·	·	-9%[9.22 µM]	·	·	·
CN(C)c1ccc(N)cc1	·	·	-13%	·	·	·
CN1CCN(C(=O)COc2ccc(-c3nc4ccccc4s3)cc2)CC1	0.63µM*	0.15µM*	4µM*	0.32µM*	?	2%
C/C=C1/C[N@@+]2(C)CC[C@]34C(=C(C=O)[C@H]1C[C@H]32)Nc1ccccc14	·	·	3%	·	·	·
CCN(CC)C(=O)c1ccc(NC(=O)c2ccc(N3CCCC3=O)cc2)cc1	-1%	?	·	-7%	1%	1%
C=CCOCC1CO1 (centres undefined)	·	·	1%	·	·	·
O=C(CN1CCCCC1)c1ccccc1Cl	3%	19µM*	-8%	14%	4%	?
O=c1cc(-c2ccc(O)c(O)c2)oc2cc(O)cc(O)c12	1%	24µM*	8.9µM*	-12%	?	?
CC1=C2C(=O)[C@@H]3[C@@H](CC=C4C[C@@H](O)CC[C@@]43C)[C@H]2CC[C@@]12O[C@H]1C[C@H](C)CN[C@H]1[C@@H]2C	·	·	4%[9.22 µM]	·	·	·

Source: PubChem (National Center for Advancing Translational Sciences (NCATS))
